From PubChem BioAssay
Many of the other results were omitted from the sample, so hits are more common in it than they were.
Chlamy TAG: increases triacylglycerol in Chlamydomonas reinhardtii. Chlamydomonas reinhardtii TAG, Nile Red fluorescence, 72 h. calls only at 10 µM (by protocol). 44,000 tested, 0.84% active. AID 1159537; call rule not given here;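 also: hits raise Nile Red signal meaning more stored TAG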
* hit, by the source's call; i = inactive; + = active, no number.

SMILES	Chlamy TAG
NC(=O)c1cc(-c2ccccc2)sc1NC(=O)c1ccc(OC(F)F)cc1	+
O=[N+]([O-])c1ccc(CN2CCN(Cc3cc(Br)ccc3O)CC2)cc1	+
CC(=O)Nc1cccc(C(=O)Nc2ccc(Cl)cc2Cl)c1	i
Cc1ccc(OCC(=O)Nc2ccc(C(=O)Nc3nccs3)cc2)cc1C	i
Nc1ccc(Oc2ccc(-c3nc4ccccc4[nH]3)cc2)cc1	i
CCc1c(O)nc(SCC(=O)Nc2ccc(OC)cc2)[nH]c1=O	i
NC(=O)C1CCN(C(=O)c2ccc(Br)o2)CC1	i
CCc1cc(-c2nc(N)ncc2-c2cscn2)c(O)cc1OC	i
c1cc2c(cc1CN1CCCCC1)OCO2	i
CS(=O)(=O)N(Cc1ccccc1)c1ccc(C(=O)N2CCCCC2)cc1	i
CC=Cc1ccc(OCCOc2ccc(C=O)cc2OC)c(OC)c1	i
CCN(CC(O)COc1ccc(Br)cc1)C1CCCCC1 (stereo unspecified)	+
Cc1ccccc1C(=O)Nc1ccc([N+](=O)[O-])cc1	i
O=C(Cc1ccc(F)cc1)N1CCCCCC1	i
COc1ccc(Br)cc1CN1CCC(N2CCCCC2)CC1	i
O=[N+]([O-])c1ccc(CN2CCN(C3CCN(Cc4ccccc4)CC3)CC2)cc1	i
CN1CCN(CCCOc2cc(Cl)ccc2Cl)CC1	+
COc1ccc(N2CCN(C(=O)C3COc4ccccc4O3)CC2)cc1 (stereo unspecified)	i
C=CCOc1ccc(C(=O)Nc2sc3c(c2C(=O)NCC)CCCC3)cc1	i
COc1ccc(CNC2CCCC(C)C2)cc1 (stereo unspecified)	+
Cc1cccc(C(=O)NCC(C)CN(C)C)c1 (stereo unspecified)	i
CCS(=O)(=O)N1CCN(CC2CC3C=CC2C3)CC1 (stereo unspecified)	i
O=C(Nc1ccccc1C(=O)NCCCCO)c1ccc(Br)cc1	i
Clc1ccc(CN2CCOCC2)cc1Cl	i
CCC(C)c1ccc(NC(=O)c2ccc([N+](=O)[O-])cc2Cl)cc1 (stereo unspecified)	i
SMILES	Chlamy TAG
Cc1cc(Cl)ccc1OCC(O)CNC(C)c1ccccc1 (stereo unspecified)	i
Cn1c2ccccc2n2c(C(=O)NN)c(-c3ccccc3)nc12	i
CC1CCN(C(=O)Nc2ccc(F)cc2)CC1	i
CC1(C)CC(NC(=O)CC(c2ccccc2)c2ccccc2)CC(C)(C)N1	i
CC1=C(/C=C/c2ccc(Cl)cc2Cl)C(=O)c2ccccc2C1=O	i
O=C(C1CCN(Cc2ccccc2F)CC1)N1CCN(Cc2ccccc2)CC1	i
O=C(Nc1ccccc1)c1ccc(Cl)c(S(=O)(=O)Nc2ccc(Cl)cn2)c1	i
CCN(CC)c1ccc(F)cc1[N+](=O)[O-]	i
COc1ccc(CNC2CCSC2)cc1 (stereo unspecified)	+
c1coc(CN2CCN(C3CCCCC3)CC2)c1	+
NNC(=O)c1ccc(OCc2ccc(Cl)cc2)cc1	i
COc1cccc(CN(C)C2CCN(C)CC2)c1	i
CCN(C(=O)COc1ccccc1)c1nnc(-c2ccc(Cl)cc2)s1	i
CC(Sc1ccccc1)C(=O)Nc1ccc(Br)cc1 (stereo unspecified)	i
CCOc1cc(C(=O)Nc2ccc([N+](=O)[O-])cc2Cl)cc(OCC)c1OCC	i
Nn1c(SCc2ccccc2F)nnc1-c1ccccc1	i
O=[N+]([O-])c1ccc(CN2CCN(c3ccccc3)CC2)o1	i
CN1CCN(CCC(=O)Nc2ccccc2)CC1	i
CCN1CCN(Cc2ccc(-c3ccccc3[N+](=O)[O-])o2)CC1	i
O=C(c1ccc(Cl)c(Cl)c1)N1CCN(c2ccc([N+](=O)[O-])c(N3CCCCC3)c2)CC1	i
COc1cc(CNc2cccc(F)c2)cc(OC)c1OC	i
Cn1c(SCC(=O)NCc2ccccc2)nnc1-c1ccc(C(C)(C)C)cc1	+
CCOC(=O)N1CCN(C/C(C)=C/c2ccccc2)CC1	i
Nn1c(SCC(=O)NC23CC4CC(CC(C4)C2)C3)nnc1-c1ccc(Cl)cc1Cl	+
O=C(Nc1nnc(-c2ccc(Cl)c(Cl)c2)s1)c1ccco1	i
SMILES	Chlamy TAG
O=S(=O)(c1ccc(F)cc1)N1CCN(C2CCCCC2)CC1	+
O=C(Nc1ccc(S(=O)(=O)N2CCCC2)cc1)c1ccccc1I	i
Fc1ccccc1CSC1=NCCN1	+
CCOC(=O)N1CCN(c2cc(C)c3ccc(Cl)cc3n2)CC1	i
COc1ccc(N2C(=O)CC(NCCc3ccccc3F)C2=O)cc1 (stereo unspecified)	i
CCC(C)c1ccc(OCCCN2CCN(C)CC2)cc1 (stereo unspecified)	+
O=C(Nc1ccc(S(=O)(=O)N2CCCCC2)cc1)c1cccc([N+](=O)[O-])c1	i
CCOc1cc(CN2CCN(c3ccc(F)cc3)CC2)ccc1OC	i
C1=CC2CC1CC2CN1CCOCC1 (stereo unspecified)	i
COC(=O)OC1=C(c2ccccc2)C(=O)c2ccccc21	i
Cc1ccnc(NC(c2ccccc2[N+](=O)[O-])c2ccc3cccnc3c2O)c1 (stereo unspecified)	i
CN(C)C(=O)CSc1nnc(-c2ccc(Cl)cc2Cl)n1N	i
OC(COCCC12CC3CC(CC(C3)C1)C2)CN1CCOCC1 (stereo unspecified)	i
Cc1ccc(C(=O)c2ccc(N3CCN(C(=O)c4cccs4)CC3)c(F)c2)cc1C	i
COc1ccc(NC(C)CCc2ccc(O)cc2)cc1 (stereo unspecified)	i
COc1cccc(C(=O)Nc2ccc(OC)cc2OC)c1	i
O=C(CCC1CCCCC1)NCc1ccc2c(c1)OCO2	i
COc1cc(NCc2ccccc2Cl)cc(OC)c1	i
O=C(O)c1cc(NC(=O)c2ccccc2[N+](=O)[O-])cc(C(=O)O)c1	i
c1cc2c(cc1CN1CCOCC1)OCO2	i
Cc1ccc(S(=O)(=O)N(c2ccc(C)cc2C)C(F)F)cc1	i
Cc1ccc(NC(=O)C(=O)NCCc2ccc(Cl)cc2)cc1C	i
Oc1ccc(Br)cc1CN1CCN(C2CC3CCC2C3)CC1 (stereo unspecified)	i
O=C1CC(N2CCN(C/C=C/c3ccccc3)CC2)C(=O)N1c1ccc(Br)cc1 (stereo unspecified)	i
CC(C)NC(=O)c1ccccc1NC(=O)c1ccc(Br)cc1	+
SMILES	Chlamy TAG
OCCCNc1nc2ccccc2[nH]1	i
CCN1CCN(CC2CC3C=CC2C3)CC1 (stereo unspecified)	i
O=C(O)c1ccc(NC(=O)c2ccc([N+](=O)[O-])cc2)cc1	i
CSc1ccc(CN2CCSCC2)cc1	+
Cc1cc(=O)[nH]c(N2CCOCC2)n1	i
Cc1cc(Cl)c(OCCOCCN2CCNCC2)c(Cl)c1	i
O=C(O)C1CCN(C(=O)c2ccc(F)cc2)CC1	+
COc1ccc(S(=O)(=O)N(CC(=O)NC(C)C)c2cc(C)cc(C)c2)cc1OC	+
Cc1ccc(C(=O)NC(C)C2CC3CCC2C3)s1 (stereo unspecified)	+
CC(C)(Oc1ccc(Cl)cc1)C(=O)N1CCN(c2ccccn2)CC1	i
CC(C)(Oc1ccc(Cl)cc1)C(=O)N1CCN(c2ccc(F)cc2)CC1	+
CCN(CC)C(=O)C1CCCN(Cc2ccc(C)cc2)C1 (stereo unspecified)	i
CCOc1ccc(C(=O)NCCNC(=O)c2ccc(OCC)cc2)cc1	+
COc1ccccc1C(=O)N1CCN(C(=O)C(c2ccccc2)c2ccccc2)CC1	+
O=C(Nc1nccs1)c1ccc(NC(=O)c2ccccc2-c2ccccc2C(=O)O)cc1	i
CC(=O)N1CCN(C2CCCCCC2)CC1	i
Cc1c(NC(=O)c2c(F)c(F)c(F)c(F)c2F)c(=O)n(-c2ccccc2)n1C	+
O=C(NCCN1CCOCC1)C1CCN(CCCc2ccccc2)CC1	i
CSc1ccc(CN2CCOCC2)cc1	i
